Bioassay records as filed in PubChem.
Sampled rows, rich in hits. Any-hit rate of the full collection: about 3.7%.
TMEM16A act = mouse TMEM16A channel activation, primary screen; Q8BHY3; HEK293 TMEM16A/YFP-H148Q/I152L, iodide quench fluorescence; hits give low values; B-score at 10 µM; 340,000 tested, 0.3% active; AID 623877;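 active = fluorescence-ratio B-score plate-corrected deviation score at least 3 library SD below zero, with starting fluorescence score within 5 deviations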;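 note: channel opened by trigger with iodide after compound preincubation; score built on the fluorescence ratio of max minus min over baseline; more negative score means more quench and so TMEM16A activation or potentiation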
GPR7 antagonist = blocks human GPR7 receptor signaling; P48145; GPR7-expressing cells, fluorescence antagonist assay; inhibition, % at 4.4 µM; 290,000 tested, 1.1% active; AID 1861; in the data active = inhibition above about 16%, passing the limit was not always enough;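 note: cells stimulated with the agonist NPW; 0% = agonist with vehicle and 100% = vehicle without agonist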
CHT inh = human CHT choline transport inhibition | Q9GZV3 | CHT-expressing cells, membrane potential dye, choline response; hits give low values | B-score at 10 µM | 310,000 tested, 0.86% active | AID 488975;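 active = B-score over 3 SD under the library average, and starting fluorescence ratio not unusually high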;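 note: choline stimulus applied at its EC90 after an EC20 pre-addition; B-score computed on integrated fluorescence ratio after choline addition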
CHT PAM = human CHT allosteric activation; 310,000 tested, 0.49% active; B-score at 10 µM; AID 488977; CHT-expressing cells, membrane potential dye, choline EC20; hits give high values; LV-AA mutant CHT in HEK293 cells;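 active = initial fluorescence not abnormally high and integrated response B-score, plate-corrected, over 3 SD above library mean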
Kir21 inh = blocks the mouse Kir2.1 inward-rectifier potassium channel. P35561. HEK293-Kir2.1, FluxOR thallium flux fluorescence; hits give low values. B-score at 10 µM. 310,000 tested, 0.85% active. AID 1672;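 active = fluorescence ratio B-score at or below minus 3 SD of library scores, with starting-brightness B-score within 2 SD, cut at about -4.2 in these data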;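 note: channel flux triggered by added potassium and thallium sulfate stimulus; B-score of peak minus minimum fluorescence over baseline after thallium stimulus; more negative B-score means stronger Kir2.1 block with less thallium influx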
Target sequence (P35561 whole entry, looked up): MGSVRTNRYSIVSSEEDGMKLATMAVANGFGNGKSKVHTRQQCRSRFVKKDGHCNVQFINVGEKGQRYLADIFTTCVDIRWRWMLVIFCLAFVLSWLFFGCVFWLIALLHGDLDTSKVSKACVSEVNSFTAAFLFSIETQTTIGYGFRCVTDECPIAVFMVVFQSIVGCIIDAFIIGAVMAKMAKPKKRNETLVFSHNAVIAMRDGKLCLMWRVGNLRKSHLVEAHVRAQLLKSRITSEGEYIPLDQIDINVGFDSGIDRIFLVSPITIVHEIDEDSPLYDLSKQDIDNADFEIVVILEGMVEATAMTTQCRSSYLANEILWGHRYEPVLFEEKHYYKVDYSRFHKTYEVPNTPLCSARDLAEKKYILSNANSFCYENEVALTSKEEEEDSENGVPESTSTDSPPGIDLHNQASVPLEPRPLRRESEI
ANO1 block = blocks the mouse calcium-activated chloride channel TMEM16A; HEK293 TMEM16A/YFP iodide influx fluorescence, ionomycin; normalized B-score (activity score, 25-100; higher = stronger inhibition) at 10 µM; 310,000 tested, 1.2% active; Q8BHY3;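 active = ratio plate-corrected score three or more library SD toward inhibition, starting fluorescence score within five deviations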;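 note: score derived from kinetic fluorescence span divided by baseline fluorescence per well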
An asterisk follows results filed as active; i = inactive; nt = no result shown.

SMILES	TMEM16A act	GPR7 antagonist	CHT inh	CHT PAM	Kir21 inh	ANO1 block
Cc1cc(N2CCCC(C(=O)Nc3cccc4ccccc34)C2)n2ncnc2n1 (stereo not drawn)	i	-9	i	i	-0.29	i
CCN(CC)CCNC(=O)c1ccc2c(=O)n(C3CCCC3)c(=S)[nH]c2c1	i	7	-15*	i	-0.83	i
Cc1ccc(-c2nc3ncccn3c2NC2CCCC2)o1	i	-14	i	i	-1.4	i
CN1C(=O)c2ccc(NC(=O)CSc3ccccc3)cc2C1=O	i	3	i	i	1.2	i
COCCN(C(=O)c1ccc2c(c1)S(=O)(=O)N=C1CCCCCN12)c1c(N)n(CC(C)C)c(=O)[nH]c1=O	i	nt	nt	nt	nt	nt
CC(=O)c1c(COC(=O)c2cccnc2)nc2ccccc2[n+]1[O-]	-8.8*	-16	i	i	1.4	i
Cc1cccc(CSC(Nc2ccc(F)cc2)=C(C#N)C#N)c1	i	11	i	i	-4.5*	100*
COc1cc2c(cc1OC)C(c1ccc([N+](=O)[O-])cc1)N(C(C)=O)CC2 (stereo not drawn)	i	5	i	i	0.29	i
NS(=O)(=O)c1ccc(N2CCCC2=O)c([N+](=O)[O-])c1	-4.9*	-10	i	i	-0.63	i
COCc1ccc(C(=O)NC2CCCc3c2cnn3-c2cc(C)cc(C)c2)s1 (stereo not drawn)	i	-10	nt	nt	-0.66	nt
NNC(=O)c1sccc1OCc1ccc(Cl)cc1Cl	i	20*	i	i	-1.8	25*
N#CN1CCC(NS(=O)(=O)c2ccc(C(F)(F)F)cc2)CC1	i	nt	nt	nt	nt	nt
CCc1ccc([C@@H]2CC=C(C(=O)O)[C@H](c3ccc(Cl)cc3)N2S(=O)(=O)c2ccc(C)cc2)cc1	i	nt	i	i	nt	100*
CCOc1ccc(NC(=O)CN(C)C(=O)c2cc3c(s2)CCC(C)C3)cc1OCC (stereo not drawn)	i	nt	nt	nt	nt	nt
CC(=O)OCC1OC(n2c(-c3ccc(Cl)cc3)ccc(C#N)c2=S)C(OC(C)=O)C(OC(C)=O)C1OC(C)=O (stereo not drawn)	i	nt	nt	nt	nt	nt
COc1cccc(CN(C)C(=O)c2ccc(OCC(=O)Nc3cccc(C(F)(F)F)c3)c(OC)c2)c1	i	nt	i	i	-0.03	100*
Cc1ccc(-n2ncc(C(=O)Nc3cc(Cl)cc(Cl)c3)c2C2CCNCC2)cc1C	i	9	nt	nt	-7.3*	nt
CCOC(=O)c1cc2c(C)n(-c3ccc(C)cc3)c(C)c2ccc1=O	i	-10	i	i	0.35	100*
O=C(CSc1nc2nc(-c3cccs3)cc(C(F)(F)F)c2c(=O)[nH]1)Nc1c(F)c(F)c(F)c(F)c1F	i	-6	i	i	0.17	100*
CSc1ccccc1-c1nc(-c2ccncc2)no1	i	-12	i	i	0.33	i
O=C(Cc1ccc(Cl)cc1)Nc1cc(Cl)ccn1	i	nt	i	i	-0.01	i
COC(=O)CCC(NS(=O)(=O)OCC(Cl)(Cl)Cl)c1ccccc1 (stereo not drawn)	i	-3	i	i	-3.5	i
CC(Cc1ccc(O)c(O)c1)C(C)Cc1ccc(O)c(O)c1 (stereo not drawn)	nt	nt	i	i	-11*	100*
C#CCOCCOCCOCCNc1nc(N2CCN(C(=O)CCCCCCCCCCNC(=O)[C@H](CCCCN)n3cc(CCO)nn3)CC2)nc(N2CCN(C(=O)CCCCCCCCCCNC(=O)[C@@H]([C@H](C)O)n3cc(C)nn3)CC2)n1	i	nt	i	i	nt	i
CCCOc1ncnc2c1[nH]c1ccccc12	i	-6	i	i	0.57	i
Cc1ncc(CN2CCCC(C(=O)Nc3ccc(-c4cccc(F)c4)cc3)C2)n1C (stereo not drawn)	i	3	i	i	-4.3*	i
N#CCCN1CCN(Cc2ccccc2)CCC1=O	i	-8	i	i	0.71	i
CC1(c2ccc(OC(F)F)cc2)NC(=O)N(/N=C/c2c(O)ccc3ccccc23)C1=O (stereo not drawn)	-4.7*	-7	i	i	1.6	i
CCCC[n+]1c2ccccc2cc2ccccc21	i	34	i	i	-5.9	i
COc1ccc(NC(=S)NCCc2ccccc2OC)c(OC)c1	i	-6	i	i	-5.7*	i
